AddAB inh – less growth of phage-infected E. coli with AddAB; E. coli expressing H. pylori AddAB, absorbance growth; inhibition, % at 11.9 µM; 0.29% of 330,000 active; AID 435030; in the data active = inhibition above about 12%
Tat export inh – blocks Tat-dependent protein export in E. coli; E. coli MC4100 TorA-mCherry Tat export, fluorescence; inhibition, % at 10 µM; 0.036% of 340,000 active; AID 488895;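 active = mean replicate inhibition at least 50% and at least half of replicates individually reaching 50%; inconclusive = only one of the two criteria met; inactive = neither criterion met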;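 note: exported cargo escapes ClpAP degradation while cytoplasmic cargo is degraded and loses fluorescence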
E coli growth-1 – inhibitors of Escherichia coli growth | OD600, 23 h; stronger effect = lower value | OD600 absorbance (concentration not given with the values) | 0.21% of 330,000 active;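 active = OD600 absorbance below the run mean of sample wells minus 3.6 SD, in any replicate, cut at about 0.56 in these data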
phage Ecoli inh – E. coli growth loss with phage present | growth absorbance | inhibition, % at 11.9 µM | AID 651602 | 0.26% of 360,000 active; in the data active = inhibition above about 11%
E coli growth-2 – reduces bacterial viability in AddAB counter-screen. E. coli V3065 growth, OD600 absorbance, 18 h. 0.27% of 330,000 active. inhibition, % at 11.9 µM. AID 449728;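 active = inhibition above the campaign's mean inhibition across all tested compounds plus 3 SD, cut at about 9.9% in these data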;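 note: uninfected addAB+ strain grown without phage in ampicillin broth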
RecBCD conf – growth loss of phage-infected V66 E. coli, RecBCD confirmation screen; shares compounds with phage Ecoli inh; E. coli V66 + T4 2- phage, growth OD; inhibition, % at 11.9 µM; 45% of 890 active; AID 651982;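 active = mean inhibition over triplicates exceeding the hit threshold derived in the original primary screen, cut at about 11% in these data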
Ecoli viability – bacterial viability inhibition counter-screen for RecBCD; 29% of 890 active; AID 651983; shares compounds with phage Ecoli inh; E. coli viability, absorbance (OD) growth; inhibition, % at 11.9 µM; in the data active = inhibition above about 20%;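 note: E. coli strain V66 grown with compound alone and no phage infection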
AddAB counter – growth loss of phage-infected AddAB E. coli, RecBCD counter-screen; E. coli expressing H. pylori AddAB + T4 phage, OD growth; gene 2 mutant T4, recBCD-deleted host; inhibition, % at 11.9 µM; AID 651984; shares compounds with phage Ecoli inh; 45% of 890 active;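 active = mean inhibition above the solvent-only control wells' mean plus 3 SD, cut at about 22% in these data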;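 note: higher means less bacterial growth from phage killing when AddAB is blocked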
Of the large screens only hits and unclear results are named; the others gave an inactive call (follow-up assays come after a bar, where shown). Sampled rows, rich in hits. Any-hit rate of the full collection: about 0.51%.

O=C(O)c1ccc(NN=C/C=C/c2ccc([N+](=O)[O-])o2)cc1	none (no result: AddAB inh, Tat export inh, phage Ecoli inh, E coli growth-2)
Nc1nc2cc(Br)ccc2o1	phage Ecoli inh 14 (no result: AddAB inh, E coli growth-2) | RecBCD conf 11 | Ecoli viability inactive | AddAB counter 28
Cc1cccc(NC(=O)c2ccccc2O)c1C	none
CCCCCCCCN1C(CC(=O)O)c2cc(C(F)(F)F)ccc2S1(=O)=O (stereo not given)	none (no result: AddAB inh, Tat export inh, phage Ecoli inh, E coli growth-2)
Cn1cc(CC(=O)N2CCN(c3ccccc3F)CC2)c2ccccc21	phage Ecoli inh 84 | RecBCD conf inactive | Ecoli viability inactive | AddAB counter inactive
COc1ccc2cc(C(=O)N/N=C/c3sc4ccccc4c3O)ccc2c1	phage Ecoli inh 23, E coli growth-2 12 (no result: E coli growth-1) | RecBCD conf 14 | Ecoli viability inactive | AddAB counter inactive
Cc1ccc(-c2nn(-c3ccccc3)cc2CO)cc1	none
CO[C@@]1(NC(=O)Cc2cccs2)C(=O)N2C(C(=O)O)=C(COC(N)=O)CS[C@@H]21	phage Ecoli inh 27 (no result: E coli growth-1) | RecBCD conf 94 | Ecoli viability 104 | AddAB counter 101
CCN1C(=O)C2C(c3ccc(-c4ccc(OC)cc4)cc3)N3CCCC[C@@]3(C(=O)OC)C2C1=O (stereo not given in full)	none (no result: AddAB inh, Tat export inh, phage Ecoli inh, E coli growth-2)
CCCCC1CNCCN1CCCc1cc(OC)c(OC)c(OC)c1 (stereo not given)	none (no result: AddAB inh, Tat export inh, phage Ecoli inh, E coli growth-2)
S=C(Nc1ccc(Br)cc1)NC1CCCCC1	phage Ecoli inh 11.9 | RecBCD conf inactive | Ecoli viability inactive | AddAB counter inactive
O=[N+]([O-])c1ccc(C=Nn2c(C3CCCCC3)n[nH]c2=S)cc1	none (no result: AddAB inh, Tat export inh, phage Ecoli inh, E coli growth-2)
O=Nc1c(-c2cccc([N+](=O)[O-])c2)nc2ncccn12	phage Ecoli inh 16.0 (no result: Tat export inh, E coli growth-1) | RecBCD conf 71.8 | Ecoli viability 77.0 | AddAB counter 99.8
CC(C)(C)OC(=O)CC1CC=CCC(CC(=O)NC(CO)Cc2ccccc2)C(=O)NCC(c2ccccc2)OC1=O (stereo not given)	none (no result: AddAB inh, Tat export inh, phage Ecoli inh, E coli growth-2)
COC(=O)C1=C(C)N(Cc2ccccc2C(F)(F)F)C(=NCc2ccccc2)NC1c1ccc(C(F)(F)F)cc1 (stereo not given)	phage Ecoli inh 13.3 (no result: AddAB inh, Tat export inh, E coli growth-1, E coli growth-2) | RecBCD conf inactive | Ecoli viability inactive | AddAB counter inactive
N#Cc1c(Nc2ccccc2)[n+]([O-])c2ccc(Cl)cc2[n+]1[O-]	phage Ecoli inh 13 (no result: AddAB inh, E coli growth-1, E coli growth-2) | RecBCD conf 16 | Ecoli viability inactive | AddAB counter 49
NC(=S)N/N=C/c1ccccc1O	none (no result: E coli growth-1)
CCn1cc(C(=O)N[C@H](C(=O)NCCCOC)C(C)C)c(=O)c2cc3c(cc21)OCO3	none
CCCn1c(SCC(=O)NC2CCCC2)nnc1-c1ccccn1	phage Ecoli inh 38 | RecBCD conf inactive | Ecoli viability inactive | AddAB counter inactive
O=[N+]([O-])c1cc(Cl)c(O)c2ncccc12	E coli growth-1 0.068, phage Ecoli inh 44 (no result: AddAB inh, E coli growth-2) | RecBCD conf 53 | Ecoli viability 55 | AddAB counter 46
CC1CCCC(C)N1c1nnc(NC(=O)c2cc(-c3ccc(Br)cc3)on2)s1 (stereo not given)	phage Ecoli inh 95 (no result: E coli growth-1) | RecBCD conf inactive | Ecoli viability inactive | AddAB counter inactive
O=C(Nc1ccccn1)C(c1ccccc1)c1ccccc1	phage Ecoli inh 11.9 (no result: AddAB inh, Tat export inh, E coli growth-1, E coli growth-2) | RecBCD conf inactive | Ecoli viability inactive | AddAB counter inactive
C=CCNC(=S)NNC(=O)c1ccc(OCCC)cc1	none
CCOC(=O)Nc1ccc(S(=O)(=O)Nc2onc(C)c2C)cc1	none (no result: Tat export inh)
COC(=O)Cn1ccnc1[N+](=O)[O-]	phage Ecoli inh 15.6 (no result: AddAB inh, Tat export inh, E coli growth-1, E coli growth-2) | RecBCD conf inactive | Ecoli viability inactive | AddAB counter 90.1
CNC[C@@H](CC1CCCCC1)NC[C@H](CC(C)C)NCCc1cccc(C(F)(F)F)c1	none (no result: E coli growth-1)
CCCCCCCCCCCCN1C(CC(=O)O)c2cc(C(F)(F)F)ccc2S1(=O)=O (stereo not given)	none (no result: AddAB inh, Tat export inh, phage Ecoli inh, E coli growth-2)
COCC1=C(C(=O)OC(C)OC(=O)OC(C)C)N2C(=O)[C@@H](NC(=O)/C(=N\OC)c3csc(N)n3)[C@H]2SC1 (stereo not given in full)	none (no result: E coli growth-1)
Nc1nc(=O)n(C2CC(O)C(CO)O2)cc1F (stereo not given)	Tat export inh inconclusive, phage Ecoli inh 87 (no result: AddAB inh, E coli growth-1, E coli growth-2) | RecBCD conf 78 | Ecoli viability 77 | AddAB counter 90
O=C(Cn1cnc2ccccc2c1=O)Nc1ccc2c(c1)OCO2	none
CCOC1OC(C(=O)NCc2nc3ccccc3[nH]2)=CC(C2CC2)C1CCCO (stereo not given)	none (no result: AddAB inh, Tat export inh, phage Ecoli inh, E coli growth-2)
COc1cccc(C(Nc2ccccc2)c2ccc3ccc(C)nc3c2O)c1 (stereo not given)	phage Ecoli inh 12 (no result: AddAB inh, Tat export inh, E coli growth-1, E coli growth-2) | RecBCD conf inactive | Ecoli viability inactive | AddAB counter inactive
COc1ccc(Cn2c(O)c(/C=N/NC(=O)c3cccnc3)c3ccccc3c2=O)cc1	phage Ecoli inh 15 (no result: AddAB inh, E coli growth-2) | RecBCD conf inactive | Ecoli viability inactive | AddAB counter inactive
Nc1nonc1-n1nnc(C(=O)NN=Cc2ccc(OCc3ccccc3F)cc2)c1CN1CCCCC1	none (no result: AddAB inh, Tat export inh, phage Ecoli inh, E coli growth-2)
Cc1ccc2ccc(C(Nc3ccccn3)c3ccccc3)c(O)c2n1 (stereo not given)	none
COc1ccc(CCNC(=O)CC(NC(=O)c2ccccc2Cl)c2ccccc2)cc1 (stereo not given)	none
Nc1nc(=O)n(C2CC(O)C(CO)O2)cc1Cl (stereo not given)	phage Ecoli inh 12 (no result: AddAB inh, Tat export inh, E coli growth-1, E coli growth-2) | RecBCD conf inactive | Ecoli viability inactive | AddAB counter 38
O=C(N/N=C/c1c(O)n(-c2ccccc2Cl)c(=O)c2ccccc12)c1cccnc1	none (no result: AddAB inh, E coli growth-2)
CC1(C)OC(=O)C(=NNc2ccccc2)C(=O)O1	none (no result: E coli growth-1)
CCN(CCOC(=O)Nc1ccc(Cl)cc1)C(=O)Nc1ccc(Cl)cc1	phage Ecoli inh 11 (no result: AddAB inh, Tat export inh, E coli growth-1, E coli growth-2) | RecBCD conf inactive | Ecoli viability inactive | AddAB counter inactive
CCSCCc1nnc(NC(=O)Nc2cccc(C(F)(F)F)c2)s1	phage Ecoli inh 11 | RecBCD conf inactive | Ecoli viability inactive | AddAB counter inactive
O=C(NN=Cc1sc2ccccc2c1O)c1ccccc1	none (no result: AddAB inh, Tat export inh, phage Ecoli inh, E coli growth-2)
CN(C)CCn1nnnc1SCC1=C(C(=O)O)N2C(=O)[C@@H](NC(=O)Cc3csc(N)n3)[C@H]2SC1	phage Ecoli inh 99 (no result: E coli growth-1) | RecBCD conf 103 | Ecoli viability 105 | AddAB counter 51
S=C(NCc1ccccc1)Nc1ccc(Cl)cc1	none
CCOC1OC(C(=O)N2CCN(Cc3ccccc3)CC2)=CC(c2ccccc2)C1CCCO (stereo not given)	none (no result: AddAB inh, Tat export inh, phage Ecoli inh, E coli growth-2)
COC(=O)CC1c2cc(F)cc(F)c2S(=O)(=O)N1C1CCN(Cc2ccccc2)CC1 (stereo not given)	none (no result: AddAB inh, Tat export inh, phage Ecoli inh, E coli growth-2)
O=[N+]([O-])c1ccc2nc(-c3ccc(Cl)cc3)[nH]c2c1	phage Ecoli inh 11.1 | RecBCD conf inactive | Ecoli viability inactive | AddAB counter inactive
CCN(CC)c1ccc(C=NNC(=S)NCc2ccccc2)c(O)c1	none (no result: AddAB inh, Tat export inh, phage Ecoli inh, E coli growth-2)
CCN(CC)CC1CN(N=Cc2ccc([N+](=O)[O-])o2)C(=O)O1 (stereo not given)	E coli growth-1 0.064, phage Ecoli inh 39 (no result: AddAB inh, E coli growth-2) | RecBCD conf 41 | Ecoli viability 59 | AddAB counter 102
O=[N+]([O-])c1ccc(-c2nc(Cl)c3c(n2)CCCC3)o1	phage Ecoli inh 97 (no result: AddAB inh, Tat export inh, E coli growth-1, E coli growth-2) | RecBCD conf 76 | Ecoli viability 97 | AddAB counter 100
CC(=O)NC(C)c1cc(Cl)c2cccnc2c1O (stereo not given)	none
O=C(NNC(=O)c1ccc2ccccc2c1O)Nc1ccc(F)cc1	phage Ecoli inh 12 | RecBCD conf inactive | Ecoli viability inactive | AddAB counter inactive
